A selection: hits, their analogues and other compounds. The true share with any hit is near 7.9%.
MCF10A rerep: A quantitative high throughput screen for small molecules that induce DNA re-replication in MCF 10a normal breast cells; MCF 10A DNA re-replication, Hoechst nuclear intensity, 48 h; Potency, µM (doses to about 46.1 µM), usual class: activators; 350,000 compounds, 2.9% hits; note: nearly all actives have a fitted effect of over 50% in size
SW480 rerep: A quantitative high throughput screen for small molecules that induce DNA re-replication in SW480 colon adenocarcinoma cells. Potency, µM (highest dose often 46.1 µM), actives largely listed as activators. 340,000 compounds, 1.8% hits. SW480 DNA re-replication, Hoechst DNA content imaging, 48 h. AID 624297, 2012; note: nearly all actives have a fitted effect of over 55% in size
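Compounds, transferred as 23 nL by pin tool, were incubated with cells for 48 hr; DNA content per nucleus was then quantified by Hoechst staining and fluorescence plate imaging.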
HT1080NT lethal: qHTS for induction of synthetic lethality in tumor cells producing 2HG: qHTS for the HT-1080-NT fibrosarcoma cell line. AID 686970, 2013. HT-1080-NT fibrosarcoma viability, CellTiter-Glo ATP luminescence, 48 h. 360,000 compounds, 1.6% hits. Potency, µM (top dose mostly 46.1 µM), usual class: cytotoxic;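 note: NT is the 2HG producing partner of a matched IDH1 knockdown line; nearly all actives have a fitted effect of over 55% in size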
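Fibrosarcoma NT cells, 750 per well in 5% FBS RPMI, were exposed to compound for 48 hours. Viability: CellTiter-Glo luminescence.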
HT1080 IDH1KD tx: qHTS for induction of synthetic lethality in tumor cells producing 2HG: qHTS for the HT-1080-IDH1KD cell line; Potency, µM (series often up to 46.1 µM), usual class: cytotoxic; 360,000 compounds, 2% hits; HT-1080 IDH1 knockdown viability, ATP luminescence, 48 h
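Knockdown cells (IDH1KD HT-1080) received compounds 2 h after plating at 750 cells/well and were kept 48 h at 37 °C in 5% FBS RPMI. A CellTiter-Glo luminescence read gave % activity for curve fitting.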
KB-V1 cytotox: qHTS assay for MDR1-selective chemotherapeutics: Primary screen using the drug-selected MDR subline cells KB-V1. KB-V1 MDR cells viability, CellTiter-Glo, 72 h. Potency, µM (top dose mostly 46.1 µM), usual class: cytotoxic. 400,000 compounds, 3.4% hits; note: nearly all actives have a fitted effect of over 60% in size
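KB-V1 MDR subline cells in DMEM (phenol-red free, 10% FBS) exposed to compounds in qHTS concentration series for 72 h at 37 degrees C. Viability read by CellTiter-Glo luminescence; concentration-effect curves fitted after normalization and correction.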
KB-3-1 tox: qHTS assay for MDR1-selective chemotherapeutics: Primary screen using the parental adenocarcinoma cell KB-3-1. KB-3-1 viability, CellTiter-Glo ATP luminescence, 72 h. Potency, µM (highest dose often 46.1 µM), usual class: cytotoxic. 400,000 compounds, 1.4% hits. AID 1347075, 2019; note: nearly all actives have a fitted effect of over 60% in size
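KB-3-1 cells, DMEM (no phenol red) + 10% FBS; compound by pin transfer, 72 h, 37 °C. Readout: CellTiter-Glo luminescence after 10 min. Data normalized, curve-fitted.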
Large screens that a line does not name were inactive; ! = not active in a repeat. Calls come from the whole dose curve; as a rule, active = well fitted curve in the direction sought with a large enough effect; inconclusive = small, poorly fitted or top-dose-only effect, or another doubt; inactive = no such curve, though single readings can be large; an effect the other way counts as inactive or inconclusive.

COC(=O)C1=C[C@@H](C(=O)OC)C2C3=C(C(=O)C24CCCCC4)[C@H](C)n2c(=O)n(-c4ccccc4)c(=O)n2[C@@H]3C1 (some centres not stated)	none
Nc1ccc(C(=O)NCC(=O)O)cc1	SW480 rerep inconclusive
CCOC(=O)N1CCN(c2ccc(N3C(=O)CCCC3=O)cc2[N+](=O)[O-])CC1	none
O=C(N/N=C/c1ccco1)c1cc(Br)ccc1OCc1ccccc1	none
O=C(c1cccc(F)c1)N1CCN(c2cccc(Cl)c2)CC1	MCF10A rerep inconclusive, SW480 rerep inconclusive, HT1080NT lethal inconclusive, HT1080 IDH1KD tx 14.6µM, KB-V1 cytotox 11.6µM, KB-3-1 tox 20.6µM
COc1cccc(C(NC(=O)c2ccccc2F)NC(=O)c2ccccc2F)c1	none
Cc1nc(N2CCN(Cc3ccccc3)CC2)nc2c1C(=O)CC(c1ccco1)C2 (configuration not stated)	MCF10A rerep inconclusive, KB-V1 cytotox 8.2µM, KB-3-1 tox inconclusive
CC1CC(C)(C)N2C(=O)C(=C(C#N)C#N)c3cccc1c32 (configuration not stated)	none
CCC(C)(C)NC(=O)C(c1ccco1)N(C(=O)c1csnn1)c1cccc(F)c1 (configuration not stated)	KB-V1 cytotox 16µM
Cc1ccc(S(=O)(=O)c2cc3c(=O)n4ccccc4nc3n(C)c2=N)cc1	MCF10A rerep inconclusive, SW480 rerep inconclusive, KB-V1 cytotox 6.5µM
Cn1ncc(Br)c1C(=O)N1CCc2ccccc21	SW480 rerep 0.517µM, KB-V1 cytotox inconclusive
Cc1cc(NC(=O)CSCC(=O)Nc2ccccc2Oc2ccccc2)no1	KB-V1 cytotox 10.3µM, KB-3-1 tox inconclusive
CCc1cccc(CC)c1NC(=O)/C(C#N)=C/c1ccccc1C(F)(F)F	MCF10A rerep 11.6µM, HT1080NT lethal 23.1µM, HT1080 IDH1KD tx inconclusive, KB-V1 cytotox inconclusive, KB-3-1 tox inconclusive
Cc1cc(C)c(NC(=S)NC(CO)(CO)CO)c(C)c1	none
COc1ccccc1N1CCN(C(c2cccs2)C(C)NS(=O)(=O)c2ccccc2)CC1 (configuration not stated)	KB-3-1 tox inconclusive
Cc1ccccc1OCCC(=O)N1CCN(S(=O)(=O)c2ccc(F)cc2)CC1	none (no result: KB-V1 cytotox, KB-3-1 tox)
COc1ccc(-c2cc(-c3ccccc3O)[nH]n2)cc1	MCF10A rerep inconclusive, HT1080NT lethal inconclusive, HT1080 IDH1KD tx inconclusive
Cc1ccc([N+](=O)[O-])c(OCCN2CCC(Cc3ccccc3)CC2)c1	MCF10A rerep inconclusive, HT1080NT lethal 21µM, HT1080 IDH1KD tx 16µM, KB-V1 cytotox 21µM, KB-3-1 tox inconclusive
CCOC(=O)c1[nH]c(C)c(C(=O)Nc2ccc(Cl)cc2)c1C	none
CCOc1ccc2c3c(c(=O)oc2c1OCC)CCCC3	MCF10A rerep inconclusive, KB-V1 cytotox 7.31µM
CCOC(=O)C1=C(C)N=c2s/c(=C\c3ccc(OCC(=O)O)cc3)c(=O)n2C1c1ccc(OC(C)C)cc1 (configuration not stated)	MCF10A rerep 14.6µM, KB-V1 cytotox inconclusive
COc1ccc(C/C(=N\OC(C)=O)c2ccc(OC)cc2)cc1	none
CC1CCN(CC(O)Cn2c3ccccc3c3ccccc32)CC1 (configuration not stated)	KB-V1 cytotox inconclusive
COc1ccc(/C(C)=N/Nc2nc3ccccc3nc2C)cc1OC	HT1080 IDH1KD tx inconclusive
CC1CCC/C(=C(\C#N)c2nc(-c3cc4ccccc4oc3=O)cs2)C1 (configuration not stated)	KB-V1 cytotox 8.2µM, KB-3-1 tox inconclusive
O=C1CC(c2ccccc2)Cc2nc3ncnn3cc21 (configuration not stated)	HT1080NT lethal 11µM, HT1080 IDH1KD tx inconclusive, KB-V1 cytotox inconclusive, KB-3-1 tox inconclusive
O=C(CSc1nnc(-c2cccs2)o1)N1CCc2ccccc21	none
COc1cc(OC)cc(C(=O)NC(=S)N2CCCCCC2)c1	KB-V1 cytotox 18µM
O=C(c1ccccc1)c1ccc(Cn2cc(-c3ccccc3)nn2)cc1	KB-V1 cytotox 0.65µM!, KB-3-1 tox inconclusive
CC(C)N(CC(=O)Nc1ccc(Cl)cc1C(F)(F)F)C(=O)CCl	MCF10A rerep inconclusive, SW480 rerep inconclusive, HT1080NT lethal 6.5µM, HT1080 IDH1KD tx 6.5µM, KB-V1 cytotox inconclusive
N#Cc1ccc(-c2nc3c4ccccc4ccn3c2Cc2ccccc2C(F)(F)F)cc1	KB-3-1 tox inconclusive (no result: MCF10A rerep, SW480 rerep)
O=C(NC(c1ccccc1)c1ccc2ccccc2n1)C1CCN(Cc2ccc(Oc3ccccc3)cc2)CC1 (configuration not stated)	HT1080NT lethal inconclusive, HT1080 IDH1KD tx 13µM (no result: MCF10A rerep, SW480 rerep)
c1ccc(-c2cc(-c3nc4ccccc4[nH]3)c3ccccc3n2)cc1	MCF10A rerep inconclusive, HT1080 IDH1KD tx inconclusive, KB-V1 cytotox 16.4µM, KB-3-1 tox 16.4µM
C=CCn1c(C)cc(C(=O)Cn2ncc(Cl)c(Cl)c2=O)c1C	MCF10A rerep 5.8µM, SW480 rerep 2.9µM, HT1080NT lethal inconclusive, HT1080 IDH1KD tx 3.3µM, KB-V1 cytotox inconclusive, KB-3-1 tox inconclusive
O=[N+]([O-])c1cc(C(F)(F)F)cc([N+](=O)[O-])c1Sc1n[nH]c(C(F)(F)F)n1	MCF10A rerep inconclusive, SW480 rerep inconclusive, KB-V1 cytotox inconclusive
Cc1cccc(NC(=S)NNC(=O)c2ccccc2OC(F)F)c1	MCF10A rerep inconclusive, KB-V1 cytotox 16µM, KB-3-1 tox inconclusive
O=C(CCc1ccccc1)NCC(c1ccco1)N1CCc2ccccc21 (configuration not stated)	MCF10A rerep 4.6µM, SW480 rerep 18µM, HT1080NT lethal 6.5µM, HT1080 IDH1KD tx 5.2µM, KB-V1 cytotox 7.3µM, KB-3-1 tox 3.7µM
COC(=O)c1cc(-c2c(C)oc3cc(OC)ccc3c2=O)c(C)o1	KB-V1 cytotox 18.4µM
c1ccc2c(c1)C1=NCCN1c1ccccc1-2	HT1080NT lethal inconclusive, HT1080 IDH1KD tx 16.4µM, KB-V1 cytotox 11.6µM, KB-3-1 tox inconclusive (no result: MCF10A rerep, SW480 rerep)
CCCCCn1c(NC(=O)c2ccco2)c(S(=O)(=O)c2ccc(C)cc2)c2nc3ccccc3nc21	HT1080NT lethal inconclusive, HT1080 IDH1KD tx inconclusive, KB-V1 cytotox 18µM
